According to the supplement of paper PMC9254222:
Over roughly 1,100 compounds, “Wnt reporter firefly/Renilla luciferase ratio relative to plate median” has its median near 1.1; the highest 2% begin near 1.6. Only a selection was taken, and the highest values are over-represented in it overall.

Test system: HEK293T (UBE3A T485A transfected, BAR Wnt reporter)
Assay: Wnt reporter firefly/Renilla luciferase ratio relative to plate median (fold (linear ratio)); higher = more Wnt/beta-catenin reporter activation
Details: 24 h
Procedure, shortened: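 Using Fugene 6, HEK293T cells in white 384-well plates (4500 cells/well; DMEM, 10% FBS, 37°C, 5% CO2) were transfected with a BAR firefly luciferase Wnt reporter, TK-Renilla and an expression plasmid. After four hours, robots dosed the chemicals at 0.01–100 uM, and a Dual-Glo luciferase readout followed 24 h later. Per-plate median-centred firefly/Renilla ratios gave Wnt activity, while per-plate median-centred raw Renilla signals gave cell health. Four biological replicates were averaged.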

## c1ccc(Nc2ccccc2)cc1 [Diphenylamine]
concentration: 0.01 uM
  Wnt reporter firefly/Renilla luciferase ratio: 1.05
concentration: 0.1 uM
  Wnt reporter firefly/Renilla luciferase ratio: 1.08
concentration: 1 uM
  Wnt reporter firefly/Renilla luciferase ratio: 1.19
concentration: 10 uM
  Wnt reporter firefly/Renilla luciferase ratio: 1.18
concentration: 100 uM
  Wnt reporter firefly/Renilla luciferase ratio: 1.24

## C/C=C/c1ccc(OC)cc1 [(E)-Anethole]
concentration: 0.1 uM
  Wnt reporter firefly/Renilla luciferase ratio: 1.22
concentration: 1 uM
  Wnt reporter firefly/Renilla luciferase ratio: 0.971
concentration: 10 uM
  Wnt reporter firefly/Renilla luciferase ratio: 1.15
concentration: 100 uM
  Wnt reporter firefly/Renilla luciferase ratio: 1.58

## C[C@@H]1C[C@H]2[C@@H]3CCC4=CC(=O)C=C[C@]4(C)[C@@]3(F)[C@@H](O)C[C@]2(C)[C@@]1(O)C(=O)COP(=O)([O-])[O-].[Na+].[Na+] [Dexamethasone sodium phosphate]
concentration: 0.1 uM
  Wnt reporter firefly/Renilla luciferase ratio: 1.15
concentration: 1 uM
  Wnt reporter firefly/Renilla luciferase ratio: 1.09
concentration: 10 uM
  Wnt reporter firefly/Renilla luciferase ratio: 1.2
concentration: 100 uM
  Wnt reporter firefly/Renilla luciferase ratio: 0.968

## O=C([O-])c1[nH]n(-c2ccc(S(=O)(=O)[O-])cc2)c(=O)c1/N=N/c1ccc(S(=O)(=O)[O-])cc1.[Na+].[Na+].[Na+] [FD&C Yellow 5]
concentration: 0.1 uM
  Wnt reporter firefly/Renilla luciferase ratio: 1.26
concentration: 1 uM
  Wnt reporter firefly/Renilla luciferase ratio: 0.877
concentration: 10 uM
  Wnt reporter firefly/Renilla luciferase ratio: 1.26
concentration: 100 uM
  Wnt reporter firefly/Renilla luciferase ratio: 1.86

## CCCCCCCCCCCCc1ccccc1 [Dodecylbenzene]
concentration: 0.1 uM
  Wnt reporter firefly/Renilla luciferase ratio: 1.06
concentration: 1 uM
  Wnt reporter firefly/Renilla luciferase ratio: 1.03
concentration: 10 uM
  Wnt reporter firefly/Renilla luciferase ratio: 1.08
concentration: 100 uM
  Wnt reporter firefly/Renilla luciferase ratio: 0.984

## CC(C)CCO [Isopentyl alcohol]
concentration: 0.1 uM
  Wnt reporter firefly/Renilla luciferase ratio: 1.15
concentration: 1 uM
  Wnt reporter firefly/Renilla luciferase ratio: 0.978
concentration: 10 uM
  Wnt reporter firefly/Renilla luciferase ratio: 1.1
concentration: 100 uM
  Wnt reporter firefly/Renilla luciferase ratio: 1.03

## Cc1cnc(-c2cnc(NCCNc3ccc(C#N)cn3)nc2-c2ccc(Cl)cc2Cl)[nH]1
concentration: 0.01 uM
  Wnt reporter firefly/Renilla luciferase ratio: 1.03
concentration: 0.1 uM
  Wnt reporter firefly/Renilla luciferase ratio: 1.5
concentration: 1 uM
  Wnt reporter firefly/Renilla luciferase ratio: 5.86
concentration: 10 uM
  Wnt reporter firefly/Renilla luciferase ratio: 128

## NC(CCCP(=O)(O)O)C(=O)O (racemic)
concentration: 0.01 uM
  Wnt reporter firefly/Renilla luciferase ratio: 1.35
concentration: 0.1 uM
  Wnt reporter firefly/Renilla luciferase ratio: 1.19
concentration: 1 uM
  Wnt reporter firefly/Renilla luciferase ratio: 0.925
concentration: 10 uM
  Wnt reporter firefly/Renilla luciferase ratio: 0.918
concentration: 100 uM
  Wnt reporter firefly/Renilla luciferase ratio: 1.69

## CC(C)(c1cc(Br)c(O)c(Br)c1)c1cc(Br)c(O)c(Br)c1 [3,3',5,5'-Tetrabromobisphenol A]
concentration: 0.1 uM
  Wnt reporter firefly/Renilla luciferase ratio: 1.05
concentration: 1 uM
  Wnt reporter firefly/Renilla luciferase ratio: 0.95
concentration: 10 uM
  Wnt reporter firefly/Renilla luciferase ratio: 1.03
concentration: 100 uM
  Wnt reporter firefly/Renilla luciferase ratio: 0.332

## NC(=O)N1C(=O)C(C(=O)c2cc(Cl)cs2)c2cc(F)c(Cl)cc21 (configuration not stated)
concentration: 0.1 uM
  Wnt reporter firefly/Renilla luciferase ratio: 0.988
concentration: 1 uM
  Wnt reporter firefly/Renilla luciferase ratio: 0.996
concentration: 10 uM
  Wnt reporter firefly/Renilla luciferase ratio: 1.38
concentration: 100 uM
  Wnt reporter firefly/Renilla luciferase ratio: 1.26

## CC/C(=C(/CC)c1ccc(O)cc1)c1ccc(O)cc1 [Diethylstilbestrol]
concentration: 0.1 uM
  Wnt reporter firefly/Renilla luciferase ratio: 0.897
concentration: 1 uM
  Wnt reporter firefly/Renilla luciferase ratio: 0.807
concentration: 10 uM
  Wnt reporter firefly/Renilla luciferase ratio: 0.741
concentration: 100 uM
  Wnt reporter firefly/Renilla luciferase ratio: 0.205

## CCOC(=O)c1ccc(O)cc1 [Ethylparaben]
concentration: 0.1 uM
  Wnt reporter firefly/Renilla luciferase ratio: 0.886
concentration: 1 uM
  Wnt reporter firefly/Renilla luciferase ratio: 0.966
concentration: 10 uM
  Wnt reporter firefly/Renilla luciferase ratio: 0.941
concentration: 100 uM
  Wnt reporter firefly/Renilla luciferase ratio: 0.734

## CCCCc1oc2ccccc2c1C(=O)c1cc(I)c(OCCN(CC)CC)c(I)c1.Cl [Amiodarone hydrochloride]
concentration: 0.1 uM
  Wnt reporter firefly/Renilla luciferase ratio: 1.18
concentration: 1 uM
  Wnt reporter firefly/Renilla luciferase ratio: 1.09
concentration: 10 uM
  Wnt reporter firefly/Renilla luciferase ratio: 1
concentration: 100 uM
  Wnt reporter firefly/Renilla luciferase ratio: 1.11

## [Cl-].[Li+]
concentration: 0.01 uM
  Wnt reporter firefly/Renilla luciferase ratio: 0.768
concentration: 0.1 uM
  Wnt reporter firefly/Renilla luciferase ratio: 0.845
concentration: 1 uM
  Wnt reporter firefly/Renilla luciferase ratio: 0.926
concentration: 10 uM
  Wnt reporter firefly/Renilla luciferase ratio: 0.875
concentration: 100 uM
  Wnt reporter firefly/Renilla luciferase ratio: 1.27

## CC1CCC(NC(=O)N(CCCl)N=O)CC1 (configuration not stated) [Semustine]
concentration: 0.01 uM
  Wnt reporter firefly/Renilla luciferase ratio: 1.09
concentration: 0.1 uM
  Wnt reporter firefly/Renilla luciferase ratio: 0.921
concentration: 1 uM
  Wnt reporter firefly/Renilla luciferase ratio: 0.986
concentration: 10 uM
  Wnt reporter firefly/Renilla luciferase ratio: 0.864
concentration: 100 uM
  Wnt reporter firefly/Renilla luciferase ratio: 0.475

## Oc1ccc(O)cc1 [Hydroquinone]
concentration: 0.1 uM
  Wnt reporter firefly/Renilla luciferase ratio: 0.941
concentration: 1 uM
  Wnt reporter firefly/Renilla luciferase ratio: 0.865
concentration: 10 uM
  Wnt reporter firefly/Renilla luciferase ratio: 0.902
concentration: 100 uM
  Wnt reporter firefly/Renilla luciferase ratio: 0.377

## c1ccc2c(c1)-c1cccc3c1c-2cc1ccccc13 [Benzo(b)fluoranthene]
concentration: 0.1 uM
  Wnt reporter firefly/Renilla luciferase ratio: 1.22
concentration: 1 uM
  Wnt reporter firefly/Renilla luciferase ratio: 1.22
concentration: 10 uM
  Wnt reporter firefly/Renilla luciferase ratio: 1.45
concentration: 100 uM
  Wnt reporter firefly/Renilla luciferase ratio: 1.45
